target: PUM1 PUF domain R3-FFS (Homo sapiens, UniProt Q14671 828-1176, C935F;R936F;Q939S); assay: yeast three-hybrid, YBZ-1, SC-Leu-His + 0.5 mM 3-AT, 4 days; settings: tags: N-Gal4 AD-HA kept; label: inside an RPR1-promoter hybrid RNA with tandem MS2 sites; ssRNA
Summary of the method: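 Pumilio-1 PUF domain libraries, randomized (NNK) at the three base-contacting residues of each repeat, were co-expressed with matching RNA elements from a centromeric plasmid in strain YBZ-1 (LexA–MS2 coat fusion, HIS3 reporter). Transformants were plated on SC-Leu (input) and SC-Leu-His + 0.5 mM 3-AT (selection) for four days, and repeat regions were PCR-amplified and Illumina-sequenced. The interaction score is the log2 change in variant frequency from input to selection, with pseudocount 1 where absent.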

Chain of PUM1 PUF domain R3-FFS (Q14671 828-1176 C935F/R936F/Q939S): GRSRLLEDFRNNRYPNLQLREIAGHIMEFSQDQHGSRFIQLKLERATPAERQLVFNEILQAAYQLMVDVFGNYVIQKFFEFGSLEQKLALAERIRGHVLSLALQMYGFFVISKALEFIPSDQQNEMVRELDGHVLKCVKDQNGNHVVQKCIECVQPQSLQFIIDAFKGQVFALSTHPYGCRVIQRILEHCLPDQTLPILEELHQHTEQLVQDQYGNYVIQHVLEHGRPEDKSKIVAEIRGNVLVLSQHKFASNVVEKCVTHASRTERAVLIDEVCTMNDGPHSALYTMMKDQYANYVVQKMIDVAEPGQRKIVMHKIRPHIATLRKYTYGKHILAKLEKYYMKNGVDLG

| Sequence | binding signal |
| --- | --- |
| GGCUAGAACUAGUGGAUCCCCCGGCGCCCGGCGGCUCGAGCCCGGGUAAGUGUAAGUAGUCUGCAUGCCGCCGGGCGCCAUGCCUGCAGGUCGACUCUAGAAAACAUG | 6.93 log2 enrichment (interaction score) |
| GGCUAGAACUAGUGGAUCCCCCGGCGCCCGGCGGCUCGAGCCCGGGUAAGUGUAAUUAGUCUGCAUGCCGCCGGGCGCCAUGCCUGCAGGUCGACUCUAGAAAACAUG | 5.05 log2 enrichment (interaction score) |
| GGCUAGAACUAGUGGAUCCCCCGGCGCCCGGCGGCUCGAGCCCGGGUAAGUGUAAAUAGUCUGCAUGCCGCCGGGCGCCAUGCCUGCAGGUCGACUCUAGAAAACAUG | 3.99 log2 enrichment (interaction score) |

Source: publication PMC8384837, “Expanding the binding specificity for RNA recognition by a PUF domain”
